In PubChem BioAssay AID1159580 (chemical genetic matrix, 2015):
Several values for one entry are separate records, joined by “and”; a condition that tells them apart may be missing. Equal entries are not always repeated. About 2,000 (36%) of roughly 5,500 compounds were called active. Inconclusive results (about 18%) are left out. No stated cut-off is given here; in the data, active means normalized growth mostly below about 0.91 (no sharp cut-off); inconclusive means no clear call, values can overlap the other calls; inactive means mostly above about 0.92. This is one part of the list. Where a SMILES comes first, the peptide text is derived from it.

Experiment: chemical genetic growth profiling, strain panel (AID 1159580);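 further: tested at 20 µM; growth read once vehicle control cultures reached saturation at 30 °C; 1 = growth at the plate median or of vehicle wells; lower values mean less growth of the strain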
Settings: S. cerevisiae deletion strains, growth OD

Measured: normalized growth

CC(=O)N[C@@H](CC(=O)O)C(=O)N[C@@H](CCC(=O)O)C(=O)O (Ac-Asp-Glu-OH)
inactive: locus YAL013W, strain DEP1, active compounds read low 0.996 | locus YAL021C, strain ccr4, active compounds read low 1 | locus YAL026C, strain drs2, active compounds read low 1.01 | locus YAL030W, strain snc1, active compounds read low 1.01 | locus YBL061C, strain skt5, active compounds read low 1 | locus YBR009C, strain hhf1, active compounds read low 0.969 | locus YBR021W, strain FUR4, active compounds read low 1.02 | locus YBR023C, strain chs3, active compounds read low 1.01 | locus YBR171W, strain sec66, active compounds read low 1 | locus YBR229C, strain ROT2, active compounds read low 1.01 | locus YBR231C, strain swc5, active compounds read low 0.997 | locus YBR279W, strain paf1, active compounds read low 1 | locus YCL011C, strain gbp2, active compounds read low 1 | locus YCL016C, strain dcc1, active compounds read low 0.998 | locus YCL029C, strain bik1, active compounds read low 0.989 | locus YCL061C, strain MRC1, active compounds read low 1 | locus YCL069W, strain vba3, active compounds read low 1 | locus YCR088W, strain abp1, active compounds read low 1 | locus YDL005C, strain med2, active compounds read low 1 | locus YDL035C, strain GPR1, active compounds read low 1.01 | locus YDL040C, strain nat1, active compounds read low 0.998 | locus YDL074C, strain BRE1, active compounds read low 1.03 | locus YDL101C, strain DUN1, active compounds read low 1.03 | locus YDL134C, strain PPH21, active compounds read low 1.02 | locus YDL185W, strain tfp1, active compounds read low 1 | locus YDL192W, strain arf1, active compounds read low 0.996 | locus YDR001C, strain nth1, active compounds read low 1 | locus YDR069C, strain doa4, active compounds read low 1 | locus YDR101C, strain arx1, active compounds read low 0.98 | locus YDR137W, strain rgp1, active compounds read low 1.03 | locus YDR150W, strain NUM1, active compounds read low 1.02 | locus YDR159W, strain sac3, active compounds read low 0.983 | locus YDR162C, strain NBP2, active compounds read low 1.02 | locus YDR195W, strain ref2 0.985 | locus YDR297W, strain sur2, active compounds read low 0.996 | locus YDR318W, strain mcm21, active compounds read low 0.981 | locus YDR334W, strain swr1, active compounds read low 1.01 | locus YDR335W, strain msn5, active compounds read low 1 | locus YDR388W, active compounds read low 0.989 | locus YDR392W, strain spt3, active compounds read low 0.898 | locus YDR502C, strain sam2, active compounds read low 0.989 | locus YEL003W, strain gim4, active compounds read low 1 | locus YEL037C, strain rad23, active compounds read low 1.01 | locus YEL061C, strain CIN8 (second series), active compounds read low 1 | locus YEL061C, strain CIN8, active compounds read low 1.01 | locus YER015W, strain faa2, active compounds read low 1 | locus YER016W, strain bim1, active compounds read low 1 | locus YER110C, active compounds read low 0.987 | locus YER111C, strain swi4, active compounds read low 0.993 | locus YER155C, strain BEM2 (second series), active compounds read low 1.01 | locus YER155C, strain BEM2, active compounds read low 1.01 | locus YER167W, strain BCK2, active compounds read low 1 | locus YFR010W, strain ubp6, active compounds read low 1.01 | locus YGL078C, strain dbp3, active compounds read low 0.993 | locus YGL086W, strain mad1, active compounds read low 0.994 | locus YGL167C, strain pmr1, active compounds read low 0.995 | locus YGL173C, strain kem1, active compounds read low 1.01 | locus YGL227W, strain vid30, active compounds read low 1 | locus YGL240W, strain doc1, active compounds read low 0.987 | locus YGL248W, strain PDE1, active compounds read low 1.02 | locus YGL253W, strain hxk2, active compounds read low 1.02 | locus YGR078C, strain PAC10, active compounds read low 1.01 | locus YGR135W, strain pre9, active compounds read low 0.995 | locus YGR229C, strain SMI1, active compounds read low 1.01 | locus YGR252W, strain gcn5, active compounds read low 0.97 | locus YHR013C, strain ard1, active compounds read low 0.977 | locus YHR027C, strain rpn1, active compounds read low 1.01 | locus YHR030C, strain SLT2, active compounds read low 1.01 and 0.999 | locus YHR079C, strain IRE1 (second series), active compounds read low 0.992 | locus YHR079C, strain IRE1, active compounds read low 0.99 | locus YHR094C, strain hxt1, active compounds read low 0.985 | locus YHR129C, strain ARP1, active compounds read low 1.01 | locus YHR142W, strain chs7, active compounds read low 1.04 | locus YHR200W, strain rpn10, active compounds read low 0.998 | locus YIL066C, strain RNR3, active compounds read low 1.01 | locus YIL073C, strain SPO22, active compounds read low 1 | locus YIL125W, strain kgd1, active compounds read low 0.982 | locus YIR030C, strain dcg1, active compounds read low 0.992 | locus YJL092W, strain hpr5, active compounds read low 1.01 | locus YJL095W, strain BCK1 (second series), active compounds read low 1 | locus YJL095W, strain BCK1, active compounds read low 1.02 and 0.976 | locus YJL115W, strain asf1, active compounds read low 0.999 | locus YJL129C, strain trk1, active compounds read low 1.01 | locus YJL134W, strain LCB3, active compounds read low 1.01 | locus YJL154C, strain vps35, active compounds read low 1 | locus YJL164C, strain tpk1, active compounds read low 1 | locus YJL166W, strain qcr8, active compounds read low 1.01 | locus YJL168C, strain set2, active compounds read low 0.99 | locus YJL187C, strain SWE1 (second series), active compounds read low 1.01 | locus YJL187C, strain SWE1, active compounds read low 1 | locus YJR043C, strain POL32, active compounds read low 1.01 | locus YJR066W, strain TOR1, active compounds read low 0.904
